Bioassay records as filed in PubChem.
GLP1R ag: activates the human GLP-1 receptor | HEK293 GLP-1R CRE-luciferase, luminescence, 4-6 h; cells express a hypersensitive GLP-1R form | AID 624172 | actives 0.007% (n = 380,000) | Potency, µM (doses to about 45.6 µM), inactives show at the highest dose activation, usual class: activators | P43220; note: potency is the fitted concentration of half-maximal effect; % of control where 0% means no effect
GLP1R inv ag: acts as inverse agonist at human GLP-1 receptor | HEK293 GLP-1R CRE-luciferase, luminescence, 24 h; GLP-1R form is constitutively active | Potency, µM (series often up to 38.3 µM), for the others: top-dose activity change, negative = inhibition, most hits filed as inhibitors | P43220 | actives 1.6% (n = 410,000); note: potency is the fitted concentration of half-maximal effect; % is set by controls: 0 for no effect and ±100 for the full control effect; nearly all actives have a fitted effect of over 55% in size
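Constitutively active GLP-1R drives a cAMP-responsive luciferase in stably transfected HEK293 cells; test compounds are added after overnight (12 h) attachment and left 24 hr, and signal loss in luminescence marks inhibition.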
ClpP mod: qHTS Assay for Activators of ClpP. purified B. subtilis ClpP, FRET peptide cleavage, 20 min. Potency, µM (series often up to 57.5 µM), inactives show top-dose activity change, negative = active. actives 1.9% (n = 340,000). AID 651965, 2013; active = well fitted falling curve with a large enough effect; inconclusive = small, poorly fitted or top-dose-only effect; inactive = no such curve, though single readings can be large or run the other way; note: potency is the fitted concentration of half-maximal effect; the source files actives as falling curves though it sought activators and does not explain the sign; nearly all actives have a fitted effect of over 65% in size
Target sequence (P80244 whole entry, looked up): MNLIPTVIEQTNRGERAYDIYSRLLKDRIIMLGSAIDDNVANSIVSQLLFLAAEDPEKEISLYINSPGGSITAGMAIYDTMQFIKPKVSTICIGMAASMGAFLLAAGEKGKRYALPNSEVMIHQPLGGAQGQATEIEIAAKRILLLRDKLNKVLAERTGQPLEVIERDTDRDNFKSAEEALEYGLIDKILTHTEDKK
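ClpP 10 microg/mL final, pH 8 Tris/KCl buffer with BSA, glycerol, Tween-20; compound pinned in; FRET-FV substrate; RT 20 min; Ex320/Em430; ΔFRET vs ADEP 5.8 microM, DMSO, no enzyme.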
D3 ag: agonists of human D3 dopamine receptor | D3R DiscoveRx beta-arrestin cells, luminescence, 90 min | AID 652048 | actives 0.58% (n = 410,000) | P35462 | max activation, %; in the data active = max activation above about 30%; note: 0% is about no effect
Target sequence (P35462 whole entry, looked up): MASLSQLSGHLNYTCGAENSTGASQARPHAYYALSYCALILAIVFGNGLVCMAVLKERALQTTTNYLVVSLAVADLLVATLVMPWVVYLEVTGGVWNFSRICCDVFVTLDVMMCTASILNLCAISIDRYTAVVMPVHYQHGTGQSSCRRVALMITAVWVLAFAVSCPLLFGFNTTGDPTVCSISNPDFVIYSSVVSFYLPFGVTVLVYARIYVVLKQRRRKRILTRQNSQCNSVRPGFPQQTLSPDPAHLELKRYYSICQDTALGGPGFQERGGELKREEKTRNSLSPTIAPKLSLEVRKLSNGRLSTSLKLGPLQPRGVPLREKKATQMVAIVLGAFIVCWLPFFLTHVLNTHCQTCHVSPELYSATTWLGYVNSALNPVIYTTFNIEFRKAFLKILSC
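Agonist mode: compounds and dopamine controls were applied to plated cells for 90 min at 37 degrees C after an overnight attachment at 1500 cells/well. Luminescent read-out followed 30 - 60 minutes at room temperature with DiscoveRx detection reagent.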
DRD3 antagonist: blocks the human D3 dopamine receptor. actives 2.5% (n = 360,000). max response, negative = inhibition, %. D3R cells, DiscoveRx beta-arrestin luminescence, antagonist mode; hits give low values; in the data active = max response below about -50%; inconclusive = no clear call, values can overlap the other calls; note: % is set by controls: 0 for no effect and ±100 for the full control effect
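Cells plated overnight at 1500 cells/well, then exposed to library compounds with dopamine controls for 90 minutes at 37 degrees C. DiscoveRx reagent added for 30–60 minutes at room temperature; luminescence read, quantitative HTS format.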
HEK293 tox: cytotoxicity counter-screen for GLP-1 receptor inverse agonists. actives 0.13% (n = 410,000). HEK293 cAMP-luciferase reporter cells, luminescence, 24 h. Potency, µM (top dose mostly 38.3 µM), without a hit: at the top dose activity change, negative = inhibition, most hits filed as inhibitors;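 note: loss of luciferase light is scored as toxicity; potency is the fitted concentration of half-maximal effect; % is set by controls: 0 for no effect and ±100 for the full control effect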
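MLSMR compounds, 24 hr on cells at 37 deg C/5% CO2; luminescence after luciferase reagent (12 min RT). Inhibition counted as the undesired cytotoxic outcome.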
* hit, by the source's call; ? = inconclusive; / = no result given; [ ] = another dose, or the depositor's remark. Sampled rows, rich in hits. Any-hit rate of the full collection: about 5.7%. Unless noted, calls come from the whole dose curve; as a rule, active = well fitted curve in the direction sought with a large enough effect; inconclusive = small, poorly fitted or top-dose-only effect, or another doubt; inactive = no such curve, though single readings can be large; an effect the other way counts as inactive or inconclusive.

SMILES | GLP1R ag | GLP1R inv ag | ClpP mod | D3 ag | DRD3 antagonist | HEK293 tox
Cc1ccc2c(c1)C(=O)C(=O)N2Cc1ccc(Cl)cc1 | 10% | ? | -4% | -34 | -64* | 5%
COc1ccc(OCCN2CCC(C(=O)NC(c3ccc(Cl)cc3)c3cccnc3)CC2)cc1 (stereo unspecified) | -6% | ? | 1% | -15 | 20 | -14%
Cc1cccc(N2CCN(C(=O)CCN3C(=S)NC(C)(C)CC3C)CC2)c1C (stereo unspecified) | -11% | 2%[0.307 µM] | -1% | 3 | -24 | -9%[0.307 µM]
O=C(Nc1ccccc1C(=O)OCC(=O)c1c[nH]c2ccccc12)c1ccco1 | 6% | ? | 0% | 35* | 19 | 2%
COc1cc(OC)c(OC)cc1CNCCSc1nnnn1-c1ccccc1 | / | -27% | -1% | -11 | / | 1%
Cc1ccc2cccc(O)c2n1 | / | / | -1% | / | / | /
CC1(C)Oc2ccc3ccc(=O)oc3c2[C@@H](O)[C@@H]1O | -2% | 10% | 5% | 87* | 0 | 6%
CCC1CCc2sc(C(=O)N(C)CC(=O)Nc3ccc(OC)cc3)cc2C1 (stereo unspecified) | 14% | 10µM* | -1% | 2 | 0 | -5%
Cc1ccc(C(=O)N(Cc2ccco2)Cc2ccco2)cc1 | / | -9% | 0% | 0 | / | 9%
Cc1cc(/C=N/NC(=O)c2ccc(O)cc2)c(C)n1C1CC1 | 3% | -17% | / | -3 | -54* | 5%
CC[C@@]12C(=O)N(c3cccc(C)c3)C(=O)N1[C@H](c1ccc(OC)cc1)[C@@H]1C(=O)N(C(C)(C)C)C(=O)[C@@H]12 | 3% | -19% | 0% | 4 | 16 | 8%
FC(F)(F)c1ccc(CN2C[C@@H]3C(c4ccccc4)C4(c5cccnc5)CC3(C4)[C@H]2c2ccccc2)cc1 (stereo partly specified) | -1% | 11µM* | 0% | 3 | 24 | 7%
Cc1cc(C)cc(N2C(=O)CSC2c2cccs2)c1 (stereo unspecified) | 4% | -26% | 0% | -5 | -5 | -10%
COC(=O)[C@]1(Cc2ccccc2)N[C@H](CN(C)C(=O)Nc2ccc(OC)cc2)[C@@H]2C(=O)N(C)C(=O)[C@@H]21 | 0% | 19% | 0% | 4 | -53* | -5%
COCc1cc(C)nc(N2CCCCC2)c1C#N | 5% | -5% | 22µM* | -3 | 16 | -3%
CC1CCCN(CC(O)COCC2COc3ccccc3O2)C1 (stereo unspecified) | -8% | -14% | 14% | -4 | 15 | -4%
COc1ccc(N2CCN(CCNC(=O)Nc3ccc([N+](=O)[O-])cc3OC)CC2)cc1 | 7% | ? | / | -20 | -26 | -14%
CCn1cnc2c1c(=O)n(CC(=O)Nc1ccc(C(N)=O)cc1)c(=O)n2Cc1ccccc1 | 12% | 2% | 1% | -6 | 0 | 7%
Cc1ccc[n+](CC(=O)Nc2cc(C(F)(F)F)ccc2Cl)c1 | 0% | 0% | 1% | -36 | -79* | -3%
COc1ccc(OC)c(NC(=O)COCc2cc(-c3ccc(F)cc3)on2)c1 | / | -21% | -1% | 5 | / | -4%
Cn1c(-c2sccc2OCc2ccccc2)n[nH]c1=S | 11% | -3% | -9% | -3 | -54* | -2%
CCCN(Cc1cc2ccccc2[nH]c1=O)C(=O)c1cccc([N+](=O)[O-])c1 | 8% | -2% | / | -7 | 9 | 14%
CN(C)S(=O)(=O)c1ccc(N2CCCC2)c(C(=O)Nc2nc3c(ccc4ccccc43)s2)c1 | 3% | -2% | 28µM* | 0 | -22 | 0%
CCc1ccc(NC(=S)NC2CC3CCCC(C2)N3Cc2cccs2)cc1 (stereo unspecified) | -1% | ? | 0% | -42 | -70* | ?
COc1cccc(C2CC(c3ccc(Br)cc3)=NN2C(=O)c2ccncc2)c1OC (stereo unspecified) | 16% | 10µM* | / | 0 | 0 | -9%
SMILES | GLP1R ag | GLP1R inv ag | ClpP mod | D3 ag | DRD3 antagonist | HEK293 tox
CCOc1nc(-c2ccccc2)ccc1-c1noc(-c2ccco2)n1 | -10% | ? | 35µM* | 10 | 41 | -29%
CCNC(=O)C1(C)CCN(Cc2cccc(Oc3ccccc3)c2)C1 (stereo unspecified) | 19% | -5% | -1% | -10 | ? | 2%
COc1ccc(C(=O)/C=C/C(=O)N(CC(=O)NC2CCCCC2)Cc2ccccc2)c(O)c1 | 6% | -14% | / | -31 | -115* | -21%
COc1ccc(CC(=O)Nc2ccc(S(=O)(=O)N(C)C3CCN(C)CC3)cc2)cc1 | 5% | -14% | -1% | -21 | -3 | -5%
CC[C@@H](CO)NCCN[C@@H](CC)CO | / | / | / | 2 | / | /
O=C(CCNC(=O)c1ccccc1Cl)Nc1nc(-c2ccccc2Cl)cs1 | 1% | 7.9µM* | / | 19 | -8 | -8%
CCc1ccc(-n2nc(C)c3c(C(=O)N4CCN(c5cccc(Cl)c5)CC4)cc(C)nc32)cc1 | / | -15% | -14% | 14 | / | -7%
CC(C)(C)c1ccc(C(=O)NC(=S)N2CCCCCC2)cc1 | 1% | 7.1µM* | 0% | -8 | -2 | ?
CC(C)(C)n1nnnc1C(c1cccc(C#N)c1)N1CCC(Cc2ccccc2)CC1 (stereo unspecified) | 1% | 0% | -1% | -9 | 14 | -25%
CC(C)NCCCCOc1cccc(Br)c1 | -1% | 7.9µM* | -2% | -38 | ? | -1%
Cc1nn(CCCC(=O)Nc2cc(Oc3ccccc3)cc([N+](=O)[O-])c2)c(C)c1[N+](=O)[O-] | 19% | ? | 25µM* | -4 | -13 | -1%[1.53 µM]
Cc1ccc(NS(=O)(=O)c2cccc(C(=O)N3CCCCCC3)c2)cc1 | 7% | ? | 0% | -8 | -18 | 9%
C[C@H](O)CN(C)C | -3% | / | / | 8 | / | /
O=C(Cn1cnc2c(NCc3ccccc3)ncnc21)NCCCN1CCCC1=O | -3% | 13% | 2% | 34* | 24 | -2%
O=S(=O)(Cc1ccc(Cl)cc1)c1ccccc1-c1nnc(-c2ccccc2)o1 | 2% | -6% | 32µM* | 0 | -7 | 12%
O=C(NCc1ccc2c(c1)OCO2)c1ccc2c(c1)N(Cc1c(F)cccc1Cl)C(=O)CS2 | 5% | ? | 14µM* | 2 | 10 | 7%[1.53 µM]
CCN(CCO)c1ccc(N=Nc2cc(C)[nH]n2)cc1 | -6% | ? | 2% | -9 | -52* | -67%
CC1=C(C(=O)N2CCOCC2)CC(CC(=O)NCC2CCCCC2)C(=O)N1CCC1=CCCCC1 (stereo unspecified) | -4% | -20% | -2% | 3 | -4 | 0%
